Assay results from PubChem BioAssay AID1159580 (chemical genetic matrix, 2015).
The campaign covered roughly 5,500 compounds. About 2,000 (36%) were called active. Another 18% or so got no clear call; they are omitted. The list shows a part of the results. A number with no mark means an inactive call. No stated cut-off is given here; in the data, active means normalized growth mostly below about 0.91 (no sharp cut-off); inconclusive means no clear call, values can overlap the other calls; inactive means mostly above about 0.92.

Test: chemical genetic growth profiling, strain panel (AID 1159580);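 further: tested at 20 µM; growth read once vehicle control cultures reached saturation at 30 °C; 1 = growth at the plate median or of vehicle wells; lower values mean less growth of the strain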
Conditions: growth OD

COC(=O)[C@@]1(C)CCC[C@]2(C)c3ccc(O)c(C(C)C)c3CCC12 (stereo partly specified)
normalized growth (S. cerevisiae deletion strains, locus YJR066W, strain TOR1, hits give low values): 0.689 (active)
normalized growth (S. cerevisiae deletion strains, locus YKL009W, strain mrt4, hits give low values): 0.859 (active)
normalized growth (S. cerevisiae deletion strains, locus YKL068W, hits give low values): 0.979
normalized growth (S. cerevisiae deletion strains, locus YKL085W, strain MDH1 (second series), hits give low values): 0.522 (active)
normalized growth (S. cerevisiae deletion strains, locus YKL085W, strain MDH1, hits give low values): 0.522 (active)
normalized growth (S. cerevisiae deletion strains, locus YKL160W, strain elf1, hits give low values): 0.881 (active)
normalized growth (S. cerevisiae deletion strains, locus YKR001C, strain vps1, hits give low values): 0.231 (active)
normalized growth (S. cerevisiae deletion strains, locus YKR026C, strain gcn3, hits give low values): 0.978
normalized growth (S. cerevisiae deletion strains, locus YKR091W, strain srl3, hits give low values): 0.976
normalized growth (S. cerevisiae deletion strains, locus YLL001W, strain dnm1, hits give low values): 0.937
normalized growth (S. cerevisiae deletion strains, locus YLL026W, hits give low values): 0.843 (active)
normalized growth (S. cerevisiae deletion strains, locus YLL041C, strain sdh2, hits give low values): 0.965
normalized growth (S. cerevisiae deletion strains, locus YLR027C, strain aat2, hits give low values): 0.354 (active)
normalized growth (S. cerevisiae deletion strains, locus YLR039C, strain RIC1, hits give low values): 0.245 (active)
normalized growth (S. cerevisiae deletion strains, locus YLR058C, strain SHM2, hits give low values): 0.661 (active)
normalized growth (S. cerevisiae deletion strains, locus YLR102C, strain apc9, hits give low values): 0.95
normalized growth (S. cerevisiae deletion strains, locus YLR113W, strain HOG1, hits give low values): 0.284 (active)
normalized growth (S. cerevisiae deletion strains, locus YLR221C, strain rsa3, hits give low values): 0.619 (active)
normalized growth (S. cerevisiae deletion strains, locus YLR258W, strain gsy2, hits give low values): 0.786 (active)
normalized growth (S. cerevisiae deletion strains, locus YLR262C, strain YPT6 (second series), hits give low values): 0.208 (active)
normalized growth (S. cerevisiae deletion strains, locus YLR268W, strain sec22, hits give low values): 0.85 (active)
normalized growth (S. cerevisiae deletion strains, locus YLR320W, strain mms22, hits give low values): 0.695 (active)
normalized growth (S. cerevisiae deletion strains, locus YLR330W, strain CHS5, hits give low values): 0.662 (active)
normalized growth (S. cerevisiae deletion strains, locus YLR342W, strain FKS1 (second series), hits give low values): 0.42 (active)
normalized growth (S. cerevisiae deletion strains, locus YLR342W, strain FKS1, hits give low values): 0.596 (active)
normalized growth (S. cerevisiae deletion strains, locus YLR357W, strain rsc2, hits give low values): 1
normalized growth (S. cerevisiae deletion strains, locus YLR370C, strain arc18, hits give low values): 1.01
normalized growth (S. cerevisiae deletion strains, locus YLR371W, strain rom2, hits give low values): 0.444 (active)
normalized growth (S. cerevisiae deletion strains, locus YLR384C, strain iki3, hits give low values): 0.998
normalized growth (S. cerevisiae deletion strains, locus YLR418C, strain cdc73, hits give low values): 0.297 (active)
normalized growth (S. cerevisiae deletion strains, locus YML016C, strain PPZ1, hits give low values): 0.889 (active)
normalized growth (S. cerevisiae deletion strains, locus YML032C, strain rad52, hits give low values): 0.732 (active)
normalized growth (S. cerevisiae deletion strains, locus YML120C, strain ndi1, hits give low values): 0.222 (active)
normalized growth (S. cerevisiae deletion strains, locus YML124C, strain tub3, hits give low values): 0.922 (active)
normalized growth (S. cerevisiae deletion strains, locus YMR058W, strain fet3, hits give low values): 0.919
normalized growth (S. cerevisiae deletion strains, locus YMR078C, strain ctf18, hits give low values): 0.96
normalized growth (S. cerevisiae deletion strains, locus YMR125W, strain sto1, hits give low values): 0.959
normalized growth (S. cerevisiae deletion strains, locus YMR129W, hits give low values): 0.96
normalized growth (S. cerevisiae deletion strains, locus YMR205C, strain PFK2, hits give low values): 0.649 (active)
normalized growth (S. cerevisiae deletion strains, locus YMR223W, strain ubp8, hits give low values): 0.828 (active)
normalized growth (S. cerevisiae deletion strains, locus YMR231W, strain pep5, hits give low values): 0.996
normalized growth (S. cerevisiae deletion strains, locus YMR263W, strain SAP30, hits give low values): 0.657 (active)
normalized growth (S. cerevisiae deletion strains, locus YMR307W, strain GAS1, hits give low values): 0.509 (active)
normalized growth (S. cerevisiae deletion strains, locus YNL067W, strain RPL9B, hits give low values): 0.903
normalized growth (S. cerevisiae deletion strains, locus YNL071W, strain lat1, hits give low values): 0.684 (active)
normalized growth (S. cerevisiae deletion strains, locus YNL153C, strain GIM3, hits give low values): 0.788 (active)
normalized growth (S. cerevisiae deletion strains, locus YNL183C, strain NPR1, hits give low values): 0.715 (active)
normalized growth (S. cerevisiae deletion strains, locus YNL209W, strain ssb2, hits give low values): 0.856 (active)
normalized growth (S. cerevisiae deletion strains, locus YNL233W, strain BNI4, hits give low values): 0.563 (active)
normalized growth (S. cerevisiae deletion strains, locus YNL248C, strain rpa49, hits give low values): 0.916
normalized growth (S. cerevisiae deletion strains, locus YNL250W, strain rad50, hits give low values): 0.934
normalized growth (S. cerevisiae deletion strains, locus YNL271C, strain bni1, hits give low values): 0.971
normalized growth (S. cerevisiae deletion strains, locus YNL298W, strain CLA4, hits give low values): 0.883 (active)
normalized growth (S. cerevisiae deletion strains, locus YNL307C, strain MCK1, hits give low values): 0.502 (active)
normalized growth (S. cerevisiae deletion strains, locus YNL322C, strain KRE1 (second series), hits give low values): 0.985
normalized growth (S. cerevisiae deletion strains, locus YNR049C, strain mso1, hits give low values): 0.964
normalized growth (S. cerevisiae deletion strains, locus YNR052C, strain pop2, hits give low values): 0.629 (active)
normalized growth (S. cerevisiae deletion strains, locus YOL012C, strain htz1): 0.967
normalized growth (S. cerevisiae deletion strains, locus YOL147C, strain pex11, hits give low values): 0.681 (active)
normalized growth (S. cerevisiae deletion strains, locus YOR001W, strain rrp6, hits give low values): 0.636 (active)
normalized growth (S. cerevisiae deletion strains, locus YOR061W, strain CKA2, hits give low values): 0.859 (active)
normalized growth (S. cerevisiae deletion strains, locus YOR069W, strain VPS5, hits give low values): 0.854 (active)
normalized growth (S. cerevisiae deletion strains, locus YOR070C, strain gyp1, hits give low values): 0.693 (active)
normalized growth (S. cerevisiae deletion strains, locus YOR080W, strain dia2, hits give low values): 0.715 (active)
normalized growth (S. cerevisiae deletion strains, locus YOR083W, strain WHI5, hits give low values): 0.835 (active)
normalized growth (S. cerevisiae deletion strains, locus YOR106W, strain vam3, hits give low values): 0.373 (active)
normalized growth (S. cerevisiae deletion strains, locus YOR136W, strain idh2, hits give low values): 0.929
normalized growth (S. cerevisiae deletion strains, locus YOR144C, strain elg1, hits give low values): 0.711 (active)
normalized growth (S. cerevisiae deletion strains, locus YOR184W, strain ser1, hits give low values): 0.355 (active)
normalized growth (S. cerevisiae deletion strains, locus YOR231W, strain MKK1, hits give low values): 0.575 (active)
normalized growth (S. cerevisiae deletion strains, locus YOR265W, strain rbl2, hits give low values): 0.741 (active)
normalized growth (S. cerevisiae deletion strains, locus YOR270C, strain vph1, hits give low values): 0.612 (active)
normalized growth (S. cerevisiae deletion strains, locus YOR290C, strain snf2, hits give low values): 0.776 (active)
normalized growth (S. cerevisiae deletion strains, locus YOR316C, strain cot1, hits give low values): 0.984
normalized growth (S. cerevisiae deletion strains, locus YPL051W, strain arl3, hits give low values): 0.539 (active)
normalized growth (S. cerevisiae deletion strains, locus YPL055C, strain LGE1, hits give low values): 0.403 (active)
normalized growth (S. cerevisiae deletion strains, locus YPL078C, strain atp4, hits give low values): 0.924
normalized growth (S. cerevisiae deletion strains, locus YPL106C, strain sse1, hits give low values): 0.505 (active)
normalized growth (S. cerevisiae deletion strains, locus YPL240C, strain hsp82, hits give low values): 0.697 (active)
normalized growth (S. cerevisiae deletion strains, locus YPL256C, strain CLN2, hits give low values): 0.682 (active)
normalized growth (S. cerevisiae deletion strains, locus YPR119W, strain clb2, hits give low values): 0.799 (active)
normalized growth (S. cerevisiae deletion strains, locus YPR141C, strain kar3, hits give low values): 0.987
normalized growth (S. cerevisiae deletion strains, locus YPR163C, strain tif3, hits give low values): 0.817 (active)
normalized growth (S. cerevisiae deletion strains, locus YPR167C, strain met16, hits give low values): 0.773 (active)
normalized growth (S. cerevisiae deletion strains, strain wtn01, hits give low values): 0.812 (active)
normalized growth (S. cerevisiae strains, strain wild type, hits give low values): 0.458 (active)
